The full ranking holds about 16,000 sequences; the median of “Z-score” is about -0.37, and the highest 2% start at about 3.1. Shown is part of a subset that was picked to be rich in the highest values.

The test has as its system RBM10 RRM1-ZnF-RRM2 (GST-tagged construct). The test can be described thus: RNAcompete 7-mer binding Z-score; higher = stronger binding preference. In short, it runs like this:
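Bound RNA was identified by microarray hybridisation after GST-tagged RBM10 constructs (20 pmol) had been mixed with 1.5 nmol of a designed pool of 241 399 RNAs up to 41 nt, transcribed from microarray-derived DNA templates. Binding ran for 30 min at 4°C in 1 ml Hepes pH 7.8 buffer with KCl, NaCl, glycerol, DTT, BSA and glutathione Sepharose beads, with four 2-min washes at 4°C afterwards. For every heptamer motif, a one-sided Z-score for enrichment was computed across the probes that contained it.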
As for CGUUCUC, the “RNAcompete 7-mer binding Z-score” value was -0.763.

AGGGAUG: the “RNAcompete 7-mer binding Z-score” value came out at 4.22.

As for AGUAGGA, the “RNAcompete 7-mer binding Z-score” value was 3.08.

Regarding CGUAAUC, the “RNAcompete 7-mer binding Z-score” value was -0.511.

For the sequence GAGCGGC, the “RNAcompete 7-mer binding Z-score” value came to 1.42.

As to GCUCGCA, the “RNAcompete 7-mer binding Z-score” value was -0.373.

For UUGAGGG, the “RNAcompete 7-mer binding Z-score” value worked out at 3.15.

On to UGAAGAU, for which the “RNAcompete 7-mer binding Z-score” value was found to be -0.00877.

In the case of AACGGGU, the “RNAcompete 7-mer binding Z-score” value worked out at 3.25.

Regarding CAGGGAA, the “RNAcompete 7-mer binding Z-score” value was 3.07.

In the case of GCAGGAA, the “RNAcompete 7-mer binding Z-score” value is 2.07.

For the sequence CAUGGGU, the “RNAcompete 7-mer binding Z-score” value amounted to 2.58.

GCAGCGG: the “RNAcompete 7-mer binding Z-score” value is 2.14.

For the sequence CUUAAUC, the “RNAcompete 7-mer binding Z-score” value stood at -0.905.

Take UAACGCU: the “RNAcompete 7-mer binding Z-score” value is -0.646.

With AGGUGAU, the “RNAcompete 7-mer binding Z-score” value came to 1.62.

As for CAGGAGA, the “RNAcompete 7-mer binding Z-score” value is 2.02.

As for AUCACCU, the “RNAcompete 7-mer binding Z-score” value amounted to -0.876.

Turning to ACGACGA, the “RNAcompete 7-mer binding Z-score” value is -0.384.

Turning to GGACAGG, the “RNAcompete 7-mer binding Z-score” value was 3.23.

On to GGGGGCG, for which the “RNAcompete 7-mer binding Z-score” value is 2.58.

In the case of CGAGCGU, the “RNAcompete 7-mer binding Z-score” value was 0.166.

On to CGUAAAG, for which the “RNAcompete 7-mer binding Z-score” value is -0.0743.

Regarding AUACACA, the “RNAcompete 7-mer binding Z-score” value was determined as -0.187.

Turning to GGAAUGG, the “RNAcompete 7-mer binding Z-score” value was 4.19.

For the sequence AAAGGAC, the “RNAcompete 7-mer binding Z-score” value is 2.6.

As for AAGAAGG, the “RNAcompete 7-mer binding Z-score” value came to 3.81.

As to AACGGGA, the “RNAcompete 7-mer binding Z-score” value is 3.38.

Regarding UAGAAGU, the “RNAcompete 7-mer binding Z-score” value came out at 0.319.

Turning to UUAGGGG, the “RNAcompete 7-mer binding Z-score” value worked out at 2.07.

Consider UUAAAGC, for which the “RNAcompete 7-mer binding Z-score” value is -0.439.

For GGGGUAA, the “RNAcompete 7-mer binding Z-score” value came out at 3.5.

For AAGUCUU, the “RNAcompete 7-mer binding Z-score” value was -0.697.

Regarding AUAGUGG, the “RNAcompete 7-mer binding Z-score” value is 1.69.

AGUAUGC: the “RNAcompete 7-mer binding Z-score” value was 0.0204.

Regarding GCUCUCA, the “RNAcompete 7-mer binding Z-score” value amounted to -0.526.

As to GGUAGAG, the “RNAcompete 7-mer binding Z-score” value is 3.68.

For the sequence GCGGGAU, the “RNAcompete 7-mer binding Z-score” value was 2.38.

UUCGUCG: the “RNAcompete 7-mer binding Z-score” value was determined as -0.3.

On to AGAAGAA, for which the “RNAcompete 7-mer binding Z-score” value amounted to 1.

For AGCAACG, the “RNAcompete 7-mer binding Z-score” value was 0.359.

On to GAACGGG, for which the “RNAcompete 7-mer binding Z-score” value was found to be 4.29.

Consider GAGGGUC, for which the “RNAcompete 7-mer binding Z-score” value was determined as 1.39.

In the case of CUUCUGC, the “RNAcompete 7-mer binding Z-score” value was -0.959.

Consider CGGGUGU, for which the “RNAcompete 7-mer binding Z-score” value came to 1.83.

On to AAAUGGU, for which the “RNAcompete 7-mer binding Z-score” value was 2.73.

CGUGGUG: the “RNAcompete 7-mer binding Z-score” value amounted to 1.44.

On to GAACCUG, for which the “RNAcompete 7-mer binding Z-score” value amounted to -0.683.

For the sequence AUCUGAA, the “RNAcompete 7-mer binding Z-score” value is -0.643.

In the case of CCGCAUA, the “RNAcompete 7-mer binding Z-score” value is -0.817.

As to AAUUCAC, the “RNAcompete 7-mer binding Z-score” value was -0.643.

For the sequence AGGGAGU, the “RNAcompete 7-mer binding Z-score” value came out at 3.13.

Take CGUGGGA: the “RNAcompete 7-mer binding Z-score” value was 2.39.

Consider ACGUAAU, for which the “RNAcompete 7-mer binding Z-score” value is -0.417.

Turning to UUCCACA, the “RNAcompete 7-mer binding Z-score” value turned out to be -0.508.

On to CGUGGGC, for which the “RNAcompete 7-mer binding Z-score” value is 2.21.

For the sequence GUAUGGA, the “RNAcompete 7-mer binding Z-score” value was 2.44.

Turning to AAUGGGC, the “RNAcompete 7-mer binding Z-score” value was 2.92.

As to AAGUGGU, the “RNAcompete 7-mer binding Z-score” value was determined as 1.6.

For GAUGAAC, the “RNAcompete 7-mer binding Z-score” value stood at 0.385.

On to CGGUAGA, for which the “RNAcompete 7-mer binding Z-score” value was 1.01.

CAGGGUU: the “RNAcompete 7-mer binding Z-score” value is 2.05.

On to GGGCGAA, for which the “RNAcompete 7-mer binding Z-score” value was 2.68.

In the case of GAGCGGU, the “RNAcompete 7-mer binding Z-score” value is 1.51.

Turning to UAGGGGG, the “RNAcompete 7-mer binding Z-score” value was 3.4.

In the case of GCAUUUA, the “RNAcompete 7-mer binding Z-score” value was determined as -0.661.

As for GGGUUGA, the “RNAcompete 7-mer binding Z-score” value came out at 3.53.

Regarding GGGGUGG, the “RNAcompete 7-mer binding Z-score” value was determined as 4.09.

Turning to GGAUAGC, the “RNAcompete 7-mer binding Z-score” value came out at 2.07.

Take CAAGGAA: the “RNAcompete 7-mer binding Z-score” value turned out to be 1.77.

For the sequence CCCCAAU, the “RNAcompete 7-mer binding Z-score” value is -0.755.

In the case of CGCGGGA, the “RNAcompete 7-mer binding Z-score” value was determined as 1.16.

Turning to AGUCGAC, the “RNAcompete 7-mer binding Z-score” value is 0.00944.

Consider UCUAAUG, for which the “RNAcompete 7-mer binding Z-score” value was -0.577.

As to UGCGCUG, the “RNAcompete 7-mer binding Z-score” value stood at -0.103.

On to UCUUUAA, for which the “RNAcompete 7-mer binding Z-score” value stood at -0.803.

For the sequence UCAUUCU, the “RNAcompete 7-mer binding Z-score” value is -0.752.

As to GGAGCGA, the “RNAcompete 7-mer binding Z-score” value is 2.9.

On to AGGAGGC, for which the “RNAcompete 7-mer binding Z-score” value is 1.72.

Consider GGGGGAU, for which the “RNAcompete 7-mer binding Z-score” value turned out to be 2.89.

For CACUUCC, the “RNAcompete 7-mer binding Z-score” value was found to be -0.868.

Turning to CGUUUGC, the “RNAcompete 7-mer binding Z-score” value was determined as -0.766.

As to UGAGGGC, the “RNAcompete 7-mer binding Z-score” value was 2.22.

For the sequence GGGCGAC, the “RNAcompete 7-mer binding Z-score” value was 1.94.

AAAGGCU: the “RNAcompete 7-mer binding Z-score” value was 0.796.

Take UGGUAGG: the “RNAcompete 7-mer binding Z-score” value was determined as 3.16.

As for GCGGGUA, the “RNAcompete 7-mer binding Z-score” value is 2.5.

In the case of GGGCAGG, the “RNAcompete 7-mer binding Z-score” value stood at 3.39.

Consider UGUGGGG, for which the “RNAcompete 7-mer binding Z-score” value is 3.75.

Regarding AGCGGGC, the “RNAcompete 7-mer binding Z-score” value is 1.57.

AUGGUGG: the “RNAcompete 7-mer binding Z-score” value was 3.33.

In the case of ACGGGAA, the “RNAcompete 7-mer binding Z-score” value was 2.76.

Turning to GCACGCG, the “RNAcompete 7-mer binding Z-score” value came to -0.0598.

On to GAAGGCA, for which the “RNAcompete 7-mer binding Z-score” value was 2.46.

Take AAAAGGA: the “RNAcompete 7-mer binding Z-score” value is 3.25.

As to AAAGAAC, the “RNAcompete 7-mer binding Z-score” value was -0.0343.

As for CAGGGUG, the “RNAcompete 7-mer binding Z-score” value was 2.84.

As for GAGAAGA, the “RNAcompete 7-mer binding Z-score” value came out at 1.04.

As to GGUGGGA, the “RNAcompete 7-mer binding Z-score” value was found to be 3.75.

CGAAGGA: the “RNAcompete 7-mer binding Z-score” value is 1.62.

Turning to AGGGUGU, the “RNAcompete 7-mer binding Z-score” value turned out to be 3.03.

AGGGGGG: the “RNAcompete 7-mer binding Z-score” value was 2.05.

For the sequence AAUAGAG, the “RNAcompete 7-mer binding Z-score” value is 0.742.

In the case of UCGUAAG, the “RNAcompete 7-mer binding Z-score” value came to -0.326.

In the case of AAGGGGC, the “RNAcompete 7-mer binding Z-score” value is 3.1.

Turning to CAGGGGG, the “RNAcompete 7-mer binding Z-score” value amounted to 2.58.

Take CACGGGA: the “RNAcompete 7-mer binding Z-score” value was 1.66.

On to AAAGGGG, for which the “RNAcompete 7-mer binding Z-score” value amounted to 4.22.

As to UUGGUGG, the “RNAcompete 7-mer binding Z-score” value came out at 2.09.

As for CGGUUAG, the “RNAcompete 7-mer binding Z-score” value was 0.691.

As for UCUAACC, the “RNAcompete 7-mer binding Z-score” value stood at -0.737.

Consider GGAUUGG, for which the “RNAcompete 7-mer binding Z-score” value worked out at 3.28.

Turning to CGGAUGG, the “RNAcompete 7-mer binding Z-score” value was 1.87.

For GAGGGGG, the “RNAcompete 7-mer binding Z-score” value is 2.83.

Consider AGGGGCA, for which the “RNAcompete 7-mer binding Z-score” value turned out to be 2.36.

With UGGGAUA, the “RNAcompete 7-mer binding Z-score” value is 2.85.

On to CGGUAAA, for which the “RNAcompete 7-mer binding Z-score” value was 0.352.

(Values after the supplement of paper PMC5499739.)
